Measurements from a collection of fitness landscapes (doi:10.1016/j.celrep.2020.107928).
The full ranking holds about 81,000 sequences; the median of “one-hybrid fitness for binding parS DNA” is about -0.17, and the highest 2% start at about 0.51. The sample as a whole holds a higher share of the highest values than the screen did.

B1: Caulobacter ParB omega fusion; a variant is named by its letters at X, in order, B8GW30 (parent)
chain: MESVVVGEPGMSEGRRGLGRGLSALLGEVDAAPAQAPGEQLGGSREAPIEILQRNPDQPRRTFREEDLEDLSNSIREKGVLQPILVRPSPDTAGEYQIVAGERAWRAAQRAGLKTVPIMVRELDDLAVLEIGIIENVQRADLNVLEEALSYKVLMEKFERTQENIAQTIGKSXSHVANXMRLLXLPDEVQSYLVSGELTAXHARAIAAAADPVALAKQIIEGGLSVRETEALARKAPNLSAGKSKGGRPPRVKDTDTQALESDLSSVLGLDVSIDHRGSTGTLTITYATLEQLDDLCNRLTRGI

Variants of: B1
Assay: one-hybrid fitness for binding parS DNA (scaled: cognate 1, non-cognate 0); higher = stronger binding
Settings: with parS DNA site
In short: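 Selection: bacterial one-hybrid in E. coli USO, HIS3 reporter with the site 19 bp from the promoter, 48 hours at 37°C on M9-minus-histidine plus 0.1 mM IPTG and 5 mM 3-AT. Libraries were Caulobacter ParB with four randomised specificity codons, sequenced on Illumina before and after selection. Fitness is the rescaled log change in variant-to-wild-type read ratio, anchored to the cognate and non-cognate sites.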

Variant | one-hybrid fitness for binding parS DNA
SREL | ≤ 0.2
FTNN | ≤ 0.2
MTRS | ≤ 0.2
DMPV | ≤ 0.2
RDMM | ≤ 0.2
LDNS | ≤ 0.2
QVVM | ≤ 0.2
RGQC | 0.649
RGSF | ≤ 0.2
RGQF | ≤ 0.2
RGGR | ≤ 0.2
RGGC | 0.594
RGGM | ≤ 0.2
RGSC | 0.672
RGQK | ≤ 0.2
RGSK | ≤ 0.2
AAYP | ≤ 0.2
DGHR | ≤ 0.2
WKKW | 0.229
LCSR | ≤ 0.2
YTPT | ≤ 0.2
AYYS | ≤ 0.2
SYRV | ≤ 0.2
VSYR | ≤ 0.2
NTNS | ≤ 0.2

Variant | one-hybrid fitness for binding parS DNA
DTLA | ≤ 0.2
RPLA | ≤ 0.2
RMLA | 0.609
NTLA | ≤ 0.2
RALA | 0.612
RWLA | 0.384
NALA | ≤ 0.2
RCLA | 0.609
NMLA | ≤ 0.2
RTLA | 0.595
PNHR | ≤ 0.2
LLEW | ≤ 0.2
GIRG | ≤ 0.2
DQFS | ≤ 0.2
PYSY | ≤ 0.2
GART | ≤ 0.2
NSRV | ≤ 0.2
IMIV | ≤ 0.2
ICQC | ≤ 0.2
RSLA | 0.591
RDLA | ≤ 0.2
RFLA | 0.533
RLLA | 0.605
NHLA | ≤ 0.2
RNLA | 0.452

Variant | one-hybrid fitness for binding parS DNA
DHLA | ≤ 0.2
RELA | ≤ 0.2
SFLA | ≤ 0.2
DFLA | ≤ 0.2
RHLA | 0.533
DLLA | ≤ 0.2
YYAL | ≤ 0.2
HRNR | ≤ 0.2
VLTI | ≤ 0.2
QANF | ≤ 0.2
MFMS | ≤ 0.2
QQVT | ≤ 0.2
TCGR | ≤ 0.2
KIYR | ≤ 0.2
FHCT | ≤ 0.2
NRQF | ≤ 0.2
THLI | ≤ 0.2
RMEQ | ≤ 0.2
QDTM | ≤ 0.2
VKRS | ≤ 0.2
HTGH | ≤ 0.2
RANP | ≤ 0.2
RANS | 0.96
RADS | 0.966
RADP | ≤ 0.2

Variant | one-hybrid fitness for binding parS DNA
RANH | ≤ 0.2
RADH | ≤ 0.2
YHVS | ≤ 0.2
SKAT | ≤ 0.2
RCTR | ≤ 0.2
DCPY | ≤ 0.2
CRRI | ≤ 0.2
RDQT | ≤ 0.2
RPQT | ≤ 0.2
RCQT | 0.936
REQT | ≤ 0.2
RSQT | 0.874
RSQK | ≤ 0.2
MKGT | ≤ 0.2
PHAA | ≤ 0.2
CNAG | ≤ 0.2
SQES | ≤ 0.2
CCPY | ≤ 0.2
RKVY | 0.412
RKVF | ≤ 0.2
RKKP | ≤ 0.2
RKKD | ≤ 0.2
RKVG | 0.942
RKKG | 0.802
NRVQ | ≤ 0.2

Variant | one-hybrid fitness for binding parS DNA
PLNP | ≤ 0.2
RIQC | 1
RKQY | 0.4
RHQC | 0.951
RHQD | ≤ 0.2
RSQC | 0.958
RSQQ | ≤ 0.2
RIQQ | ≤ 0.2
RKQQ | ≤ 0.2
RKQC | 0.825
RIQY | 0.442
RHQP | ≤ 0.2
REQC | ≤ 0.2
VCLS | ≤ 0.2
NNQG | ≤ 0.2
QKHV | ≤ 0.2
RCQC | 0.994
RDQC | ≤ 0.2
RMQF | ≤ 0.2
RRQC | 0.63
RMQC | 1.02
RLQQ | ≤ 0.2
RRQR | ≤ 0.2
RLQC | 0.998
RLQY | 0.495

Variant | one-hybrid fitness for binding parS DNA
NRQC | ≤ 0.2
RPQC | ≤ 0.2
RMQL | ≤ 0.2
NGPC | ≤ 0.2
QQNS | ≤ 0.2
IKKF | ≤ 0.2
DIKG | ≤ 0.2
YPGG | ≤ 0.2
FNTL | ≤ 0.2
LPNG | ≤ 0.2
RGNA | 0.394
RPDA | ≤ 0.2
RPRA | ≤ 0.2
RSNA | 0.596
RWDA | 0.29
RCRA | 0.796
RCNA | 0.719
RPNA | ≤ 0.2
RWNA | 0.425
RCDA | 0.567
RENA | ≤ 0.2
RWRA | 0.474
YTPK | ≤ 0.2
NRGR | ≤ 0.2
WRHM | ≤ 0.2

Variant | one-hybrid fitness for binding parS DNA
TEAW | ≤ 0.2
HGTW | ≤ 0.2
PNLY | ≤ 0.2
DLLY | ≤ 0.2
RDDA | ≤ 0.2
KFNA | ≤ 0.2
REDA | ≤ 0.2
RDRA | ≤ 0.2
RGRA | 0.496
RFNA | 0.57
RCYA | 0.619
RSDA | 0.515
RSRA | 0.605
RGYA | 0.225
RFDA | 0.46
RCYH | 0.301
CFAA | ≤ 0.2
RNLW | ≤ 0.2
NVSV | ≤ 0.2
DDCG | ≤ 0.2
KMYG | ≤ 0.2
QRCI | ≤ 0.2
APES | ≤ 0.2
SERT | ≤ 0.2
LITT | ≤ 0.2

Variant | one-hybrid fitness for binding parS DNA
MNRC | ≤ 0.2
DIAI | ≤ 0.2
ACMT | ≤ 0.2
YQQG | ≤ 0.2
RSYA | 0.602
DSYA | ≤ 0.2
RSPA | ≤ 0.2
RHKN | 0.365
RHVS | 0.927
RHKS | 0.777
RHVD | ≤ 0.2
RHVN | 0.302
RHKP | ≤ 0.2
KQDV | ≤ 0.2
HTPC | ≤ 0.2
AALR | ≤ 0.2
WLII | ≤ 0.2
YSML | ≤ 0.2
RMKD | ≤ 0.2
RMVR | ≤ 0.2
RMKT | 0.764
RMKM | 0.391
RMVF | 0.259
RMVT | 0.875
